Source: PubChem BioAssay (NCATS)
Results filed as inconclusive are left out. A call without a number means that no potency is given here. Activity calls are given as the source filed them. Calls come from the whole dose curve; as a rule, active = well fitted cell-killing curve with a large enough effect; inconclusive = small, poorly fitted or top-dose-only effect, or effect the other way; inactive = no such curve, though single readings can be large or run the other way.

Experiment: Quantitative High-Throughput drug screen in 47 multiple myeloma cell lines against the NCATS MIPE library collection: FR4_PLB cell viability assay (AID 1918924; note: nearly all actives have a fitted effect of over 35% in size)
Conditions: FR4_PLB myeloma cells viability, CellTiter-Glo ATP, 48 h; series mostly up to 45.8 µM
Source text: PI: Beverly A. Mock Ph.D.
Laboratory of Cancer Biology and Genetics,
Center for Cancer Research, National Cancer Institute,
National Institute of Health, Bethesda, Maryland
Drug resistance and disease progression are common in multiple myeloma (MM) patients, underscoring the need for new therapeutic combinations. […] We hypothesized that effective combinations would reduce MYC expression and enhance p16 activity. […] These preclinical data identify potentially useful drug combinations for evaluation in drug-resistant MM and reveal potential mechanisms of combined drug sensitivity.
Described herein is the primary MIPE qHTS used to cherrypick compounds. Validated compounds were then further tested for potential synergistic activiy.
[1] Peat TJ, Gaikwad SM, Dubois W, Gyabaah-Kessie N, Zhang S, Gorjifard S, Phyo Z, Andres M, Hughitt VK, Simpson RM, Miller MA, Girvin AT, Taylor A, Williams D, D'Antonio N, Zhang Y, Rajagopalan A, Flietner E, Wilson K, Zhang X, Shinn P, Klumpp-Thomas C, McKnight C, Itkin Z, Chen L, Kazandijian D, Zhang J, Michalowski AM, Simmons JK, Keats J, Thomas CJ, Mock BA. Drug combinations identified by high-throughput screening promote cell cycle transition and upregulate Smad pathways in myeloma. Cancer Lett. 2023 Aug 1;568:216284. doi: 10.1016/j.canlet.2023.216284. Epub 2023 Jun 24. PMID: 37356470; PMCID: PMC10408729.
SEQUENCE No. (e.g., 1, 2, 3, etc.); […] (e.g., Cells, Incubation, Reagent, etc.); VALUE and DESCRIPTION.
1; Cells; 5 uL; white, solid bottom 1536-well Greiner assay plate.
2; Compounds; 23 nL; Kalypsis pin tool (Wako USA) equipped with a 1536-well pin head to transfer to the assay plates.
3; Incubation; 48 hours; 37C incubation.
4; Reagent;5uL; CellTiter Glo (Promega).
5; Detector; 425V; Luminescence; Viewlux PerkinElmer.
NOTES (numbers refer to Sequence numbers above)
1. The cell-based screening methods employed in this study were like those previously published. Briefly, the corresponding myeloma cell lines were screened in 1,536-well plates with 500 cells, 5-uL per well for inhibition of cell viability (assessed by measuring ATP levels with CellTiterGlo).
2. NCATS MIPE 4.0 library of approved and investigational drugs were added using the Kalypsis pin tool. Wells treated with DMSO only for 100% viability and media only wells for 0% viability were used as controls.
3. The assay plates were covered and incubated for 48 hours in a 37C, 5% CO2 incubator with controlled humidity.
4. After 48 hours, CellTilter-GloTM luminescent substrate mix (Promega) reagent was added to the assay plate and plates we incubated for 5 min at room temperature.
5. Signal was measured as median relative luminescence units on a ViewLux (PerkinElmer) multiplate reader.
[1] Heske CM, Davis MI, Baumgart JT, Wilson K, Gormally MV, Chen L, Zhang X, Ceribelli M, Duveau DY, Guha R, Ferrer M, Arnaldez FI, Ji J, Tran HL, Zhang Y, Mendoza A, Helman LJ, Thomas CJ. Matrix Screen Identifies Synergistic Combination of PARP Inhibitors and Nicotinamide Phosphoribosyltransferase (NAMPT) Inhibitors in Ewing Sarcoma. Clin Cancer Res. 2017 Dec 1;23(23):7301-7311. doi: 10.1158/1078-0432.CCR-17-1121. Epub 2017 Sep 12. PMID: 28899971; PMCID: PMC6636827.
Potency is the fitted concentration of half-maximal effect.

**Q.** For `NC(=O)c1ncn([C@@H]2O[C@H](CO)[C@@H](O)[C@@H]2O)n1`, which Potency is on record?
**A.** Its Potency is “inactive”.

**Q.** Which Potency does the source give for `COC(=O)Nc1ccc(-c2nc(N3CCOCC3)c3cnn(C4CCN(C(=O)OC)CC4)c3n2)cc1` here?
**A.** Its Potency is 1.05 µM (active).

**Q.** For `COc1nccc(-c2c(-c3ccc(F)cc3)ncn2C2CCC(O)CC2)n1` (stereo not given), which Potency is on record?
**A.** Its Potency is “inactive”.

**Q.** For `COc1ccnc(CS(=O)c2nc3ccc(OC(F)F)cc3[nH]2)c1OC` (stereo not given), which Potency is on record?
**A.** The Potency was “inactive”.

**Q.** For `COc1cc2c(cc1OC)CC(=O)N(CCCN(C)C[C@H]1Cc3cc(OC)c(OC)cc31)CC2`, which Potency is on record?
**A.** Its Potency is “inactive”.

**Q.** For `CCOC(=O)[C@@H](N)CCC(=O)N[C@@H](CSCc1ccccc1)C(=O)N[C@@H](C(=O)OCC)c1ccccc1`, which Potency is on record?
**A.** Its Potency is “inactive”.

**Q.** Which Potency does the source give for `COc1ccc(C=CC(=O)Nc2ccccc2C(=O)O)cc1OC` here?
**A.** Its Potency is “inactive”.

**Q.** With `CON(C)C(=O)N1N=C(c2cc(F)ccc2F)S[C@]1(CCCN)c1ccccc1` as the compound, how does the Potency read?
**A.** Its Potency is “inactive”.

**Q.** With `O=C(Nc1ccc(OC(F)(F)F)cc1)c1sccc1NCc1ccnc2ccccc12` as the compound, how does the Potency read?
**A.** The Potency was 4.69 µM (active).

**Q.** For `CCNC(=O)[C@H]1O[C@@H](n2cnc3c(N)nc(NCCc4ccc(CCC(=O)O)cc4)nc32)[C@H](O)[C@H]1O`, which Potency is on record?
**A.** Its Potency is “inactive”.

**Q.** With `COc1cc2nccc(Oc3ccc(NC(=O)Nc4ccc(F)cc4F)c(F)c3)c2cc1OC` as the compound, how does the Potency read?
**A.** Its Potency is “inactive”.

**Q.** With `CCOC(=O)[C@H](CCc1ccccc1)N[C@@H](C)C(=O)N1CCCC1C(=O)O` (stereo not given in full) as the compound, how does the Potency read?
**A.** Its Potency is “inactive”.

**Q.** For `C[C@@]1(C(=O)Nc2ccc(F)nc2)CCCN1c1nc(Nc2cc(C3CC3)[nH]n2)c2cccn2n1`, which Potency is on record?
**A.** Its Potency is 0.166 µM (active).

**Q.** For `CCCC1OC2C[C@@H]3[C@H]4CCC5=CC(=O)C=C[C@]5(C)[C@H]4C(O)C[C@]3(C)[C@]2(C(=O)CO)O1` (stereo not given in full), which Potency is on record?
**A.** Its Potency is “inactive”.

**Q.** For `Cc1cccc(-c2[nH]c(C(C)(C)C)nc2-c2ccc3c(c2)OCO3)n1`, which Potency is on record?
**A.** The Potency was 29.6 µM (active).

**Q.** With `CN1C(=O)C[C@H](C(=O)N[C@@H](Cc2cnc[nH]2)C(=O)N2CCC[C@@H]2C(N)=O)NC1=O` as the compound, how does the Potency read?
**A.** The Potency was “inactive”.

**Q.** For `CN1CC(=O)N2C(Cc3c([nH]c4ccccc34)[C@H]2c2ccc3c(c2)OCO3)C1=O` (stereo not given in full), which Potency is on record?
**A.** The Potency was “inactive”.

**Q.** With `COc1ccc(CCC(=O)Nc2nc3ccc(Cl)cc3s2)cc1OC` as the compound, how does the Potency read?
**A.** The Potency was “inactive”.

**Q.** For `CCNC(=O)Nc1ccc(Oc2ncnc(N)c2C=NOC)cc1Cl`, which Potency is on record?
**A.** Its Potency is 3.72 µM (active).

**Q.** With `Fc1ccc(C(c2ccc(F)cc2)N2CCN(CC=Cc3ccccc3)CC2)cc1` as the compound, how does the Potency read?
**A.** The Potency was “inactive”.

**Q.** For `COc1cc([C@H]2Oc3cc([C@H]4Oc5cc(O)cc(O)c5C(=O)[C@H]4O)ccc3O[C@H]2CO)ccc1O`, which Potency is on record?
**A.** Its Potency is 18.7 µM (active).

**Q.** With `CNC(=O)c1cc(COc2nnc(Nc3ccc(Cl)cc3)c3ccoc23)ccn1` as the compound, how does the Potency read?
**A.** The Potency was 26.4 µM (active).

**Q.** For `CNc1nc(Nc2ccc(C(=O)N3CCOCC3)cc2OC)ncc1Cl`, which Potency is on record?
**A.** The Potency was “inactive”.

**Q.** For `N=C1SC(=Cc2ccc(-c3ccc4c(c3)C(=O)NC4=O)o2)C(=O)N1c1ccc(Br)cc1`, which Potency is on record?
**A.** The Potency was 3.32 µM (active).

**Q.** For `CN(C)c1ccc(-c2nc3ncc(Cl)c(N4CCN(CC(=O)Nc5nccs5)CC4)c3[nH]2)cc1`, which Potency is on record?
**A.** Its Potency is 2.09 µM (active).

**Q.** Which Potency does the source give for `CS(=O)(=O)c1ccc(C2=C(c3ccccc3)C(=O)OC2)cc1` here?
**A.** The Potency was “inactive”.

**Q.** With `CN(C)CCN(C)C(=O)c1ccc(NC(=O)Nc2ccc(-c3nc(N4CCOCC4)c4ccn(CC(F)(F)F)c4n3)cc2)cc1` as the compound, how does the Potency read?
**A.** Its Potency is 0.0372 µM (active).

**Q.** Which Potency does the source give for `CCN(CCO)CCCOc1ccc2c(Nc3cc(CC(=O)Nc4cccc(F)c4)[nH]n3)ncnc2c1` here?
**A.** Its Potency is “inactive”.

**Q.** Which Potency does the source give for `N#CC1(c2cccc(C(=O)Nc3cc(Oc4ccc5nc(NC(=O)C6CC6)sc5n4)ccc3F)c2Cl)CC1` here?
**A.** The Potency was 10.5 µM (active).

**Q.** Which Potency does the source give for `C[C@@H]1CCO[C@H]2Cn3cc(C(=O)NCc4ccc(F)cc4F)c(=O)c(O)c3C(=O)N12` here?
**A.** The Potency was 37.2 µM (active).

**Q.** Which Potency does the source give for `CC(C)c1onc(-c2c(Cl)cccc2Cl)c1COc1ccc(C=Cc2cccc(C(=O)O)c2)c(Cl)c1` here?
**A.** The Potency was “inactive”.

**Q.** For `NC(=O)c1noc([C@H](CCCC2CCCCC2)CC(=O)NO)n1`, which Potency is on record?
**A.** The Potency was 6.62 µM (active).

**Q.** With `CCC(=C(CC)c1ccc(O)cc1)c1ccc(O)cc1` as the compound, how does the Potency read?
**A.** The Potency was 8.33 µM (active).

**Q.** Which Potency does the source give for `CO[C@H]1O[C@@H]2O[C@@]3(C)CC[C@@H]4[C@@H](C)CC[C@@H]([C@H]1C)[C@@]24OO3` here?
**A.** The Potency was “inactive”.

**Q.** For `CCCCC(C)(C)[C@H](O)C=C[C@H]1[C@H](O)CC(=O)[C@H]1CC=CCCCC(=O)O`, which Potency is on record?
**A.** The Potency was “inactive”.

**Q.** Which Potency does the source give for `CN1CCc2c(n(Cc3ccc(C(=O)NO)cc3)c3ccccc23)C1` here?
**A.** Its Potency is 16.6 µM (active).

**Q.** Which Potency does the source give for `CN1CC(=O)NC1=NC(=O)Nc1cccc(Cl)c1` here?
**A.** The Potency was 20.9 µM (active).

**Q.** With `NC(N)=Nc1nc(CSCCC(N)=NS(N)(=O)=O)cs1` as the compound, how does the Potency read?
**A.** Its Potency is “inactive”.

**Q.** For `OC[C@H]1O[C@@H](OCCc2ccc(O)cc2)[C@H](O)[C@@H](O)[C@H]1O`, which Potency is on record?
**A.** The Potency was “inactive”.

**Q.** With `OCCn1cc(-c2ccc3c(c2)CCC3=NO)c(-c2ccncc2)n1` as the compound, how does the Potency read?
**A.** Its Potency is “inactive”.
